Screens (PubChem BioAssay)
Mot1-301 SUMO: inhibitors of SUMOylation pathway: yeast Mot1-301 growth rescue; S. cerevisiae Mot1-301 growth rescue, ATP luminescence, 38.5C; percent above DMSO median, 100 means doubled; growth rescue, % at 18.8 µM; hit rate 1% among 320,000;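 active = every valid replicate shows activation above 250% relative to neutral control wells; inactive = the rest, any valid replicate at or below 250%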
PKA-R2B act: activators of human PKA-R2B complex; PKA-R2B holoenzyme dissociation, Cy5-IP20 fluorescence polarization; R2B truncated from residue 108, S112A mutant; 0% DMSO only, 100% 113 µM cGMP; activation, % at 11.4 µM; hit rate 0.079% among 340,000;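 active = activation above a cutoff set at the mean over all compounds plus 3 SD, cut at about 18% in these data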;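 note: higher means more holoenzyme dissociation and a rise in polarization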
Target sequence (P31323 whole entry, looked up, other chains not shown, the tested form may be a part): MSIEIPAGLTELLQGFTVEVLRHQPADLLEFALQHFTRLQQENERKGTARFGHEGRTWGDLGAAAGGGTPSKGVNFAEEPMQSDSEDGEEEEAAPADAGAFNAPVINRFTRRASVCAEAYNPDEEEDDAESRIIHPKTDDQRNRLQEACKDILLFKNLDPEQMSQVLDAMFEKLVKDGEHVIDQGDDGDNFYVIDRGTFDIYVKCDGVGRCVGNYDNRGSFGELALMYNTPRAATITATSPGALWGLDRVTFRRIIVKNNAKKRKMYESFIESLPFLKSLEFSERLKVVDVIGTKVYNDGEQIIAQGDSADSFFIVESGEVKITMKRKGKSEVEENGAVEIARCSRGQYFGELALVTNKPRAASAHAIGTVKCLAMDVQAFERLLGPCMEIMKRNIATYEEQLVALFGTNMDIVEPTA
PKA-R1A act: activators of PKA-R1A complex | P00514+P68181 | PKA-R1A dissociation, Cy5-IP20 fluorescence polarization; scaled: DMSO 0%, 113 µM cGMP 100% | activation, % at 11.4 µM | hit rate 0.083% among 340,000 | AID 504707;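 active = percent activation above the mean of all tested compounds plus 3 SD, cut at about 19% in these data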;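 note: higher means more PKAc released from R1A so a rise in polarization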
MsrA inhibitor: inhibitors of bovine MsrA; hit rate 0.75% among 360,000; inhibition, % at 15.5 µM; purified bovine MsrA, absorbance read-out; in the data active = inhibition above about 4.5%
bovine MsrA act: bovine methionine sulfoxide reductase A activation. purified bovine MsrA, absorbance read-out. activation, % at 10.6 µM. hit rate 0.3% among 360,000; in the data active = activation above about 7.5%
Numbers stand for hits; i = inactive; nt = not tested or not shown. Sampled rows, rich in hits. Any-hit rate of the full collection: about 2%.

SMILES	Mot1-301 SUMO	PKA-R2B act	PKA-R1A act	MsrA inhibitor	bovine MsrA act
O=C(c1ccccc1F)N1CCN(c2ccc([N+](=O)[O-])c3ncccc23)CC1	i	i	i	i	i
Cc1ccc(S(=O)(=O)N2C[C@H]3C(=O)C[C@@H]4C(=O)N(c5ccccc5)C(=O)[C@@H]4[C@@H]3C[C@H]2c2cccs2)cc1	nt	nt	nt	i	i
C=CCc1ccc(OC)c(OC)c1	864	i	i	i	i
Oc1ccc(N=Nc2ccccc2)o1	313	i	i	i	i
CCOC(=O)c1[nH]c2ccccc2c1NC(=O)c1ccc(S(=O)(=O)N(C)C)cc1	i	i	i	i	i
COC(=O)c1cc2c(c3c4ccccc4n(S(=O)(=O)c4ccccc4)c13)C(=O)N(C)C2	nt	nt	nt	i	nt
Cn1c2ccccc2c(=O)c2c(=O)n(C3CCCCC3)c(-c3ccco3)nc21	580	i	i	i	i
COC(=O)c1c(C)c(OC(=O)c2c(C)cc(O)c(C=O)c2O)cc(C)c1O	i	i	i	nt	i
O=C1Cn2nnc(-c3ccccc3)c2C2c3cc(Br)ccc3CCN12 (stereo unspecified)	nt	nt	nt	i	nt
Cc1ccc(S(=O)(=O)/N=C2/NC(=O)/C(=C/c3ccccc3)S2)cc1	i	i	i	4.6	i
COc1ccc(-c2ccc(CCC(=O)O)n2CC(=O)Nc2cccc(OC)c2)cc1	i	i	i	4.7	i
CC1=C(SCc2ccccc2)C(=O)c2ccccc2C1=O	nt	i	i	21	i
CC1(C(=O)NS(=O)(=O)C2CC2)CCCN(C(=O)Cc2ccc3ccccc3c2)C1 (stereo unspecified)	nt	nt	nt	i	i
COc1ccc(Cl)cc1NC(=S)N1CCN(C(=O)C2CCCO2)CC1 (stereo unspecified)	i	i	i	i	i
CCCNC(=O)CCn1c(=S)oc2ccccc21	i	i	i	i	i
O=S1(=O)N[C@H](Cc2ccccc2)COc2cc(N3CCOCC3)ccc21	nt	nt	nt	i	nt
O=C(Nc1nc2c(cc3c4c(cccc42)CC3)s1)c1ccccc1Cl	i	i	i	4.6	i
CN(Cc1ccco1)C(=O)[C@@H](Cc1ccccc1)NC(=O)[C@H]1O[C@@H](n2ccc(=O)[nH]c2=O)[C@H](O)[C@@H]1O	nt	nt	nt	i	nt
CCOC(=O)N1CCC(Nc2c(Nc3cccc(CC)c3)c(=O)c2=O)CC1	i	i	i	4.6	i
O=C(c1ccc(Cl)cc1)c1c[nH]c(C(=O)NNc2ccccc2)c1	337	i	i	i	i
O=C(CSc1nnc(NC(=O)c2c(F)cccc2F)s1)NCc1ccc(F)cc1	670	i	i	i	i
O=C(Nc1ccsc1C(=O)O)c1cccc(Oc2ccccc2)c1	i	i	i	i	i
CCCS(=O)(=O)NC(=O)C1(C)CCCN(C(=O)c2cc(F)ccc2C)C1 (stereo unspecified)	nt	nt	nt	i	i
O=C1CCCCCN1CP(=O)(O)CN1CCCCCC1=O	564	i	i	i	i
CCOC(=O)C1=C(O)c2ccccc2C(=O)/C1=C\c1ccc(C)cc1	280	i	i	nt	i
SMILES	Mot1-301 SUMO	PKA-R2B act	PKA-R1A act	MsrA inhibitor	bovine MsrA act
Cc1cccc(NC(=O)CSc2nnc(-c3ccco3)c(-c3ccco3)n2)c1	nt	i	i	4.9	i
COc1ccccc1C(=O)N1CCN(C(=O)[C@@H](Cc2ccccc2)NC(=O)[C@H]2O[C@@H](n3ccc(N)nc3=O)[C@H](O)[C@@H]2O)CC1	nt	nt	nt	i	nt
O=C(O)c1cccc(Cn2c(Cl)c(/C=N/NC(=O)c3cccc(O)c3)sc2=O)c1	i	i	i	i	i
CCOc1ccc(N2C(=O)CC(Sc3ncccn3)C2=O)cc1 (stereo unspecified)	i	i	i	i	i
Cc1cc(C)c2cc(C(=O)Nc3ccc(C)c(F)c3)[nH]c2c1	340	i	i	i	i
O=C1OC(/C(=C\Nc2ccc(F)cc2F)[N+](=O)[O-])c2ccccc21 (stereo unspecified)	304	i	i	i	i
Cc1ccccc1S(=O)(=O)Cc1ccc(C(=O)NC(C)c2ccc3c(c2)OCCO3)o1 (stereo unspecified)	i	i	i	i	i
COc1cccc(-c2c(NC(=O)c3ccco3)oc3ccccc3c2=O)c1	519	i	i	i	i
C=C(Cl)COc1cc(C)cc2oc(=O)cc(CC)c12	329	i	i	i	i
CCN1CCN(C(=O)CCCn2c(C)c3cnn(-c4ccccc4)c(=O)c3c2C)CC1	332	i	i	i	i
COc1ccc(Cl)cc1NC(=O)CN(C)CC(=O)Nc1c(C)n(C)n(-c2ccccc2)c1=O	281	i	i	i	i
CN1C(=C2C(=O)OC(C)(C)OC2=O)Sc2ccccc21	i	i	i	4.8	i
CC1CN(Cc2cc(=O)n3ccsc3n2)CC(C)O1 (stereo unspecified)	278	i	i	i	i
CN(C)S(=O)(=O)c1ccc(C(=O)Oc2cc(=O)[nH]c3ccccc23)cc1	465	i	i	i	i
CCOC(=O)c1nn(-c2ccccc2)c(=O)c2c(N)scc12	332	i	i	i	i
O=C(Nc1nc(-c2ccc(F)c(F)c2)cs1)C1=COCCO1	i	i	i	i	i
CN(C(=O)CSc1ncccc1C(=O)O)c1ccccc1	i	i	i	i	i
O=C(COC(=O)c1ccc([N+](=O)[O-])o1)Nc1ccc(Br)cc1F	337	i	i	i	i
COc1ccc(-c2ccc3c(n2)CCCN3S(=O)(=O)c2ccccc2)cc1	nt	nt	nt	i	nt
O=S(=O)(c1ccc(C(F)(F)F)cc1)N1CCCc2nc(-c3ccccc3)ccc21	nt	nt	nt	i	nt
O=C(Sc1n[nH]c(=O)[nH]c1=O)c1ccccc1	nt	i	i	i	10
COc1ccc(OC)c(-c2csc(CCn3nc(C)cc3C)n2)c1	i	i	i	i	i
O=C(C(=O)N1CCC(CNC(=O)C2COc3ccccc3O2)CC1)c1cc2ccccc2o1 (stereo unspecified)	nt	nt	nt	i	nt
Cc1nccc(-c2cc(-c3ccc(Cl)cc3Cl)no2)n1	328	i	i	i	i
Cc1c(/C(O)=C2/C(=O)C(=O)N(CCN3CCOCC3)C2c2cccnc2)cnn1-c1ccccc1 (stereo unspecified)	447	i	i	i	i
SMILES	Mot1-301 SUMO	PKA-R2B act	PKA-R1A act	MsrA inhibitor	bovine MsrA act
O=[N+]([O-])c1cc2c(c(CSc3nnc4ccccn34)c1)OCOC2	i	i	i	i	i
COc1ccc(CN2c3ccccc3C(=O)CS2(=O)=O)cc1OC	nt	nt	nt	i	nt
COc1ccc(/C=C/c2nc3ccccc3n2Cc2ccc(OC)c(OC)c2)cc1	353	i	i	i	i
CN(C)c1ccc(C=Nc2ccccc2C(N)=O)cc1	i	i	i	5.6	i
O=C(COc1coc(CN2CCN(c3ccc(F)cc3)CC2)cc1=O)NC1CCCCC1	nt	i	i	i	i
COc1cccc(/C=N/NC(=O)c2ccc(COc3ccc(Cl)cc3Cl)o2)c1	322	i	i	i	i
O=C(CN(Cc1ccco1)C(=O)CNS(=O)(=O)c1ccc(F)cc1)NCc1ccccc1	298	i	i	i	i
CCOC(=O)c1sc(=S)[nH]c1C	nt	i	i	i	8.4
COC(=O)[C@]12C[C@H](CC(=O)NCCCCc3ccccc3)C(=O)N(Cc3ccccc3)C1=C[C@H](C1CCCC1)O[C@@H]2C	nt	nt	nt	i	nt
